# Vc quorum ag: quorum light induction in luxS cqsA deficient V. cholerae. V. cholerae BH1578 lux reporter, luminescence, 6 h. activation, % at 18.7 µM. actives 0.16% (n = 350,000); in the data active = activation mostly above about 9.7%, no sharp cut-off; inconclusive = no clear call, values can overlap the other calls; inactive = mostly below about 3.7%
# Autofluor counter: flagged as autofluorescent in microsphere protease counterscreen. fluorescence intensity (test concentration not listed). compound autofluorescence counterscreen, microsphere flow cytometry; active compounds read high. AID 624483. actives 3.1% (n = 360,000); in the data active = fluorescence intensity above about 16000; inconclusive = no clear call, values can overlap the other calls
# BoNT-F LC inh: inhibitors of Botulinum neurotoxin F light chain protease; Multiplex microsphere protease cleavage assay, flow cytometry; inhibition, % at 10 µM; actives 0.22% (n = 360,000); in the data active = inhibition above about 35%, passing the limit was not always enough; inconclusive = no clear call, values can overlap the other calls; note: plate controls were buffer without enzyme for full effect and enzyme alone for no effect
# BoNT-A LC inh2: blocks Botulinum neurotoxin A light chain protease. multiplex microsphere protease substrate cleavage, flow cytometry. inhibition, % at 10 µM. actives 0.17% (n = 360,000); note: plate controls were buffer without enzyme for full effect and enzyme alone for no effect
# Anthrax LF inh2: anthrax lethal factor protease inhibition | multiplex microsphere protease cleavage assay, LF | P15917 | actives 0.12% (n = 360,000) | inhibition, % at 10 µM | AID 588501; note: plate controls were buffer without enzyme for full effect and enzyme alone for no effect
# * = called active by the depositor; i = inactive; u = inconclusive; x = not tested or not shown. Compounds with a hit are over-represented: about 3.5% of the library has one in this group of screens. Cut-off read from the data, not from the text of the source, unless noted: active = inhibition above about 30%; inconclusive = no clear call, values can overlap the other calls; inactive = below that.
SMILES,Vc quorum ag,Autofluor counter,BoNT-F LC inh,BoNT-A LC inh2,Anthrax LF inh2
COc1ccccc1CC(=O)O/N=C(\N)Cc1cccc2ccccc12,-2,22659*,-1,2,3
CN(C)CCOCCP(=O)(c1ccccc1)c1ccccc1,i,23350*,4,1,2
Cn1nc(SCc2ccccc2)c(=O)[nH]c1=O,-1,3723,0,0,1
Cc1sc(NC(=O)CSc2ncn(-c3ccccc3)n2)nc1-c1ccccc1,0,16319*,0,1,-1
CN(CCO)CCC(=O)NC1(C)CS(=O)(=O)CC1S(=O)(=O)O (stereo unspecified),0,4839,1,-2,3
CCC(C)(C(=O)NC1CCCC1)N(Cc1ccco1)C(=O)c1ccc2c(c1)OCO2 (stereo unspecified),i,17659*,-1,-2,-4
CC(=O)Nc1ccc(S(=O)(=O)NC2CC(=O)N(c3ccc(C)c(C)c3)C2)cc1 (stereo unspecified),-1,x,x,x,x
CCN1C(=O)[C@H]2[C@@H](c3ccc(-c4ccc5c(c4)OCO5)c(OC)c3)N[C@@](C)(C(=O)OC)[C@H]2C1=O,0,2925,1,0,-4
Cc1ccc(/C=N/n2c(C)n[nH]c2=S)o1,i,22498*,3,1,0
O=C1CN(C(=O)COC(=O)Cc2ccccc2)c2ccccc2N1,0,4236,0,0,1
CCOc1ccc(NC(=O)COC(=O)Cn2nc(C)c([N+](=O)[O-])c2C)cc1OCC,i,3554,-1,0,0
CC(=O)N(C)c1ccc(NC(=O)c2ccccc2C(=O)O)cc1,i,21123*,3,u,-1
O=C(NCCCc1ccccc1)C1CC1,-1,6203,-9,1,-2
CCN(CC)S(=O)(=O)c1ccc2c(c1)c(=O)c(C(=O)NCCOC)cn2C,0,9362,-3,-1,-12
Cc1cccc(NC(=O)COC(=O)Cc2cccs2)c1C,1,6041,4,3,2
COC(=O)c1ccc(NC(=O)CNc2ccccc2)cc1,0,4430,4,0,2
Cc1c(NC(=S)/C=C2\N(C)c3ccccc3C2(C)C)c(=O)n(-c2ccccc2)n1C,0,19375*,7,4,-4
CCC(C(=O)Nc1ccc([N+](=O)[O-])cn1)c1ccccc1 (stereo unspecified),-1,x,x,x,x
Cc1ccc(C)c(NC(=O)Cn2nnc(-c3ccc(N4CCOCC4)cc3)n2)c1,-2,3912,-4,0,-2
Cc1nc(Oc2ccc(Cl)cc2)c2oc3ccccc3c2n1,-1,20568*,-1,u,1
CC1CCN(CCCNC(=O)COc2cc(=O)n(C)c3ccccc23)CC1,0,u,5,0,u
N#Cc1c2n(c3c(=O)n(Cc4ccccc4Cl)cnc13)CCCCC2,-1,2794,-12,-1,-2
CCc1nc2c(OCc3ccccc3)cccn2c1N(Cc1ccccc1)C(C)=O,-1,3699,1,0,6
Cc1c(Br)c([N+](=O)[O-])nn1C(C)C(=O)NCc1ccco1 (stereo unspecified),0,2516,-14,0,-4
COc1ccccc1Cc1c(-c2ccc(OC)c(OC)c2)nc2cc(C)c(Br)c(C)n12,x,4221,-1,2,-16
SMILES,Vc quorum ag,Autofluor counter,BoNT-F LC inh,BoNT-A LC inh2,Anthrax LF inh2
NC(=NCCc1ccccc1)NS(=O)(=O)c1ccccc1F,-2,6579,-8,-1,0
Cc1n[nH]c(C)c1C(=O)CC1(O)C(=O)N(Cc2ccccc2)c2ccc(Br)cc21 (stereo unspecified),2,22972*,-1,1,1
COc1ccc(CCNC(=O)CSCc2n[nH]c(=O)[nH]2)cc1OC,-3,20702*,1,u,-2
Cc1ccc(C(=O)N/C(=C\c2ccc([N+](=O)[O-])cc2)C(=O)NCCc2ccccc2)cc1,0,25796*,-6,-5,-3
O=C(O)CC(CC(=O)Nc1nncs1)c1ccccc1 (stereo unspecified),i,3227,-5,-1,0
CCCCOc1ccc(NC(=O)c2cnc(C)cn2)cc1,17*,3006,5,1,0
COc1ccc(N2CCN(C(=O)CSc3nnc4n3C(C)(C)Cc3ccccc3-4)CC2)cc1,4,22079*,1,2,-2
Cc1ccc(C(c2nc3ccccc3[nH]2)n2c(-c3ccccc3)nc3ccccc32)cc1 (stereo unspecified),x,5351,-9,0,6
COc1ccc(OCC(=O)Nc2cccc(OC)c2)cc1,i,17719*,-4,-3,-5
CC1CCCCN1C(=O)NC12CC3CC(CC(C3)C1)C2 (stereo unspecified),0,22908*,2,0,0
CC(C)c1csc(CN2CCC(C(=O)Nc3cccc(-c4ccco4)c3)CC2)n1,-6,4705,0,0,5
O=C(COC(=O)CCc1ccc(S(=O)(=O)N2CCOCC2)cc1)Nc1ncc(C(F)(F)F)cc1Cl,i,25667*,-9,-5,0
COc1cccc(=O)c2c(C)n(-c3cc(C)cc(C)c3)c(C)c12,i,20048*,1,3,-3
CCOc1ccc(NC(=S)N2CCC(NC(=O)c3ccccc3C)CC2)cc1,0,4227,-32,-4,-10
Cc1ccc(CNCCC2=CCCCC2)cc1,0,16821*,-12,u,-6
Clc1ccc(Cn2c(-c3cccnc3Cl)nc3ccccc32)cc1,0,8232,0,1,-3
COc1ccccc1NCC(=O)N/N=C/c1cccnc1,-1,23032*,-3,-3,-2
COc1ccc(CCNC(=O)CSc2nc3ccccc3o2)cc1OC,-4,23875*,-6,-3,-1
COCc1cc(C)nc2sc(C(=O)NN)c(-n3cccc3)c12,-1,3924,1,-1,-6
CC(=O)/C=C1/SC(CC(=O)O)C(=O)N1c1ccccc1 (stereo unspecified),-6,17699*,12,8,-32
O=C(C1CC1)N(Cc1ccco1)c1nc(-c2ccccc2)cs1,-3,23051*,-6,-2,-1
O=C(CSc1ncn(-c2ccccc2)n1)Nc1ccc2c(c1)OCO2,0,10774,-12,-1,-6
CCCNC(=O)Nc1ccc2c(c1)N(C)C(=O)c1ccccc1S2,i,16271*,-3,1,-2
Cc1cccc(Cn2nnc3c2C(=O)c2ccccc2C3=O)c1,-1,16137*,-3,0,-2
